What all share (experiment): DAPPL (digital affinity profiling via proximity ligation, sequencing); 10 mM Tris-HCl pH 7.5, 50 mM NaCl, 1 mM DTT, 4% glycerol, room temperature, 30 min; GST-TFs on glutathione beads, 16-mer random dsDNA library, 0.1% formaldehyde crosslink after washing; high values mean tight binding
Details in all cases: protein: recombinant; tags: N-terminal GST; dsDNA, one strand shown

In assay [1] the target is T1, ELK1 (Homo sapiens, UniProt P19419 1-428).
T1 sequence: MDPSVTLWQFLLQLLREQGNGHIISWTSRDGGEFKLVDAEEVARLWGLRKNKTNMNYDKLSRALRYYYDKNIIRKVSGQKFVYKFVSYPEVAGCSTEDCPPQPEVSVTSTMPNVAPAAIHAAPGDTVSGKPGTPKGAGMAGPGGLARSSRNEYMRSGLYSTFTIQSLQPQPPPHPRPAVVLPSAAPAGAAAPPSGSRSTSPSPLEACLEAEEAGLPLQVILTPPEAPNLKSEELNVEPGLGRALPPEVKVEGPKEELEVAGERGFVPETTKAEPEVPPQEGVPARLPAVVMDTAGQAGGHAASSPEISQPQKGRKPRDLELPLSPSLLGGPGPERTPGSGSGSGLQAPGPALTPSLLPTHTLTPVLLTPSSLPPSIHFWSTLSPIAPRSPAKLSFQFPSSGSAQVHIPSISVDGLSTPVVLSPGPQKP
The essentials: (§1)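 Each value of binding signal is a hexamer's read frequency for a factor divided by the same hexamer's frequency in the tag-only sample. Barcoded, bead-captured GST fusions of human transcription factors made in yeast were pooled with that sample and incubated with 200 nmole of a random double-stranded 16-mer DNA library in Tris/NaCl/DTT/glycerol buffer at room temperature for 30 min. Washing, 0.1% formaldehyde crosslinking, proximity ligation, PCR and Illumina NextSeq500 sequencing followed.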

The target in assay [2] is T2, GABPA (Homo sapiens, UniProt Q06546 1-454).
T2 sequence: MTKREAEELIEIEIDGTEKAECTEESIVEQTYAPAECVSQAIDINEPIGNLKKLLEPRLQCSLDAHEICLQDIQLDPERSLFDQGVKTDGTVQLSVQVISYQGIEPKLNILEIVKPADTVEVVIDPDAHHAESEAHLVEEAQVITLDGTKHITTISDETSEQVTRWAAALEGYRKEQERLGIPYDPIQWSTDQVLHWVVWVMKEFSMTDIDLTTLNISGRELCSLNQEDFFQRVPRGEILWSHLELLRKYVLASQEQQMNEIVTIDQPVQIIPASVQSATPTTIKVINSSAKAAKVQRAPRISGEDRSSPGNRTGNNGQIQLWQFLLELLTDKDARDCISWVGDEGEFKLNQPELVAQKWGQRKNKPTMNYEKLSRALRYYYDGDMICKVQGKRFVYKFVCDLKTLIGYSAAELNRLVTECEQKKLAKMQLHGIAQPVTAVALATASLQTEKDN
The essentials: as §1

Assay [3] deals with T3, ERG (Homo sapiens, UniProt P11308 1-479).
T3 sequence: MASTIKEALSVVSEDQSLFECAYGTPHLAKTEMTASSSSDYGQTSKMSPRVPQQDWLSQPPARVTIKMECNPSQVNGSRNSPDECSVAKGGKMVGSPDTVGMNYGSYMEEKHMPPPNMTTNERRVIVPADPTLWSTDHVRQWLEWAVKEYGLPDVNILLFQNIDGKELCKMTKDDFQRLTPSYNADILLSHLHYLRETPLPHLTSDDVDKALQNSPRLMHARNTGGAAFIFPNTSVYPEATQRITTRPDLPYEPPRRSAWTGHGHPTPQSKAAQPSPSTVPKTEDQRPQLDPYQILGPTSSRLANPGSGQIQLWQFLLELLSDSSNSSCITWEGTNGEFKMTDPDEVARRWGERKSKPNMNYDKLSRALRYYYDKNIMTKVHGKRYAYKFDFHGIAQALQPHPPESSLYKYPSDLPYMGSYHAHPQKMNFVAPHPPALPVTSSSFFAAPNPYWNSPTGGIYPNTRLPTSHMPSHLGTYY
The essentials: as §1

For assay [4], the target named is ELF1 (Homo sapiens, UniProt P32519 1-619). The essentials: as §1
Assay [5] deals with SPI1 (Homo sapiens, UniProt P17947 1-270). The essentials: as §1
Assay [6] concerns the target SPIB (Homo sapiens, UniProt Q01892 1-262). The essentials: as §1
Assay [7] concerns the target ETV5 (Homo sapiens, UniProt P41161 1-510). The essentials:
as §1

In assay [8] the target is T4, SPIC (Homo sapiens, UniProt Q8N5J4 1-248).
T4 sequence: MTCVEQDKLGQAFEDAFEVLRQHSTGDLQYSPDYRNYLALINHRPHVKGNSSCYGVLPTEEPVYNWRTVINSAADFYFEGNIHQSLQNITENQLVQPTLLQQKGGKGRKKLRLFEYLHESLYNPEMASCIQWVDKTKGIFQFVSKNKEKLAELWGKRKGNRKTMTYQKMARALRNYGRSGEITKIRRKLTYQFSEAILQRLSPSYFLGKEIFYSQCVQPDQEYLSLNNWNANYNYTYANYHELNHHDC
The essentials:
as §1

Assay [9] deals with ELF4 (Homo sapiens, UniProt Q99607 1-663). The essentials: as §1
Assay [10] concerns the target T5, ELF3 (Homo sapiens, UniProt P78545 1-371).
T5 sequence: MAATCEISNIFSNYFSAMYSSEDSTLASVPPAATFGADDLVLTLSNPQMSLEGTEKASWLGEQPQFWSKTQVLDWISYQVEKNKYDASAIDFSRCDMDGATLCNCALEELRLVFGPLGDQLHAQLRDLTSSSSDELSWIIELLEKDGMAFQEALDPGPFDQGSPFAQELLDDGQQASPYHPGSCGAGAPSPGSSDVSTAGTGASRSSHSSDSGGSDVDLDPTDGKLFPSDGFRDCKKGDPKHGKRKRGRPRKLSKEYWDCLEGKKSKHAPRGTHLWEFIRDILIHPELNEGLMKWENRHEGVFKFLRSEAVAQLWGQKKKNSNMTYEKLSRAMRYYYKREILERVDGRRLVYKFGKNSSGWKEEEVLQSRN
The essentials: as §1

Assay [11] concerns the target ETV1 (Homo sapiens, UniProt P50549 1-477). The essentials: as §1
The target in assay [12] is T6, ETV3L (Homo sapiens, UniProt Q6ZN32 1-361).
T6 sequence: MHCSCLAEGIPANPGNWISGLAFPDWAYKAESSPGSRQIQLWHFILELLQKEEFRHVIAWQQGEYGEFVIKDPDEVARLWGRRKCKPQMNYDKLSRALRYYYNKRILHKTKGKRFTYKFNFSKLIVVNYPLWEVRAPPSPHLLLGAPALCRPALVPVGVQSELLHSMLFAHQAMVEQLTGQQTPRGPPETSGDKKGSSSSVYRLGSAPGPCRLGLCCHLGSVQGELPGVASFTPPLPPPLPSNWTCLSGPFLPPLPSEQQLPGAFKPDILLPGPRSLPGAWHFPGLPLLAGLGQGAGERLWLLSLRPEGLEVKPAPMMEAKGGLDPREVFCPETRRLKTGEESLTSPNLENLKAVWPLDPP
The essentials: as §1

Assay [13] has as its target T7, ETS2 (Homo sapiens, UniProt P15036 1-469).
T7 sequence: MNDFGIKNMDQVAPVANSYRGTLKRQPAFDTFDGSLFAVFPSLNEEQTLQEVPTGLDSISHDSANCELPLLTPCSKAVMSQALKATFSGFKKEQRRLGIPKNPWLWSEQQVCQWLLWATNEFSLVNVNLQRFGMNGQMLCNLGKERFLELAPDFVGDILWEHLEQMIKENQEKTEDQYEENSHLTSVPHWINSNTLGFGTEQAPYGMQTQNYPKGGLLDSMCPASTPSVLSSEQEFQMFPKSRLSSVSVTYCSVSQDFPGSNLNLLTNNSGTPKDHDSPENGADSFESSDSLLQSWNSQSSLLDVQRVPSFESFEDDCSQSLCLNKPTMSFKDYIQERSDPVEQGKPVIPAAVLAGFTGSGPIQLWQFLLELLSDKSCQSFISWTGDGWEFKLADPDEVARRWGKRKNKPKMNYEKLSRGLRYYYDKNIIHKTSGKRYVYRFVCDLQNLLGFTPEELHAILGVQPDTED
The essentials: as §1

Assay [14] addresses T8, SPDEF (Homo sapiens, UniProt O95238 1-335).
T8 sequence: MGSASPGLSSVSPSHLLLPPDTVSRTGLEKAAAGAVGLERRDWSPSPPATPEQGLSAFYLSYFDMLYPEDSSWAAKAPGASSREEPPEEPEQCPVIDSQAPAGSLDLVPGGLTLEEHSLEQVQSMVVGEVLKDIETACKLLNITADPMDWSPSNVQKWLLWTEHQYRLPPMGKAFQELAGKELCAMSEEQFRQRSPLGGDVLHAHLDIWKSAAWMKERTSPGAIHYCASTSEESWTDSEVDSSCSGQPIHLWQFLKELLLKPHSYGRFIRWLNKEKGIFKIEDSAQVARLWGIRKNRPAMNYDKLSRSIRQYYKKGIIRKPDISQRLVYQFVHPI
The essentials: as §1

Assay [15] deals with T9, ETV7 (Homo sapiens, UniProt Q9Y603 1-341).
T9 sequence: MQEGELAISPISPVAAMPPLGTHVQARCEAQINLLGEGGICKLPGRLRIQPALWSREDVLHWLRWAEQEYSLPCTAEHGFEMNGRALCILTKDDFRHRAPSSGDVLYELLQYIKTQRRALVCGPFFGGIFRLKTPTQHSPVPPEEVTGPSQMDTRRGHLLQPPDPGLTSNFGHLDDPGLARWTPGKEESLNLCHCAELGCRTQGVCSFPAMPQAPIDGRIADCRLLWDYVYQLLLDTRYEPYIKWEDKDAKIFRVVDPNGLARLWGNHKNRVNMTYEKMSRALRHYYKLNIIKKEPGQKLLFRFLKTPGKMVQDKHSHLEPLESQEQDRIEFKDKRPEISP
The essentials:
as §1

Assay [16] addresses T10, ETV3 (Homo sapiens, UniProt P41162-2 1-143).
T10 sequence: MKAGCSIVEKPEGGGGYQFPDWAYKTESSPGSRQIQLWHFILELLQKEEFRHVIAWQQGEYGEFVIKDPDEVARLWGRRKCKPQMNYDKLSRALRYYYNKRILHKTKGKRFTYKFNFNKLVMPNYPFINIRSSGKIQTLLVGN
The essentials:
as §1

In assay [17] the target is ETV6 (Homo sapiens, UniProt P41212 1-452). The essentials:
as §1

Chain of ETV1 (P50549 whole entry): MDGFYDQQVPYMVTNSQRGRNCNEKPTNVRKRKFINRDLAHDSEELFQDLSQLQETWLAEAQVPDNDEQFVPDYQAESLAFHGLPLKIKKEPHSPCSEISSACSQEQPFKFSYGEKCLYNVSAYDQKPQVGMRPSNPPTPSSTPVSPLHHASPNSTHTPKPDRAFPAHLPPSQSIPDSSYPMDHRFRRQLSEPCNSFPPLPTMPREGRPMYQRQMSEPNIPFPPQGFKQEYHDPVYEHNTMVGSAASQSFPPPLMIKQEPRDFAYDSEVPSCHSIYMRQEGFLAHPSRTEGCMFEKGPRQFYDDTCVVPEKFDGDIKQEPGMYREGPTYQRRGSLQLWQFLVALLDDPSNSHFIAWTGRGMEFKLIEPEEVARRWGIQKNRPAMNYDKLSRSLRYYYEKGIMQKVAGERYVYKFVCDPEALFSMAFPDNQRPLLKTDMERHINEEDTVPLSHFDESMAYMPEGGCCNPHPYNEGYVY
Chain of ETV5 (P41161 whole entry): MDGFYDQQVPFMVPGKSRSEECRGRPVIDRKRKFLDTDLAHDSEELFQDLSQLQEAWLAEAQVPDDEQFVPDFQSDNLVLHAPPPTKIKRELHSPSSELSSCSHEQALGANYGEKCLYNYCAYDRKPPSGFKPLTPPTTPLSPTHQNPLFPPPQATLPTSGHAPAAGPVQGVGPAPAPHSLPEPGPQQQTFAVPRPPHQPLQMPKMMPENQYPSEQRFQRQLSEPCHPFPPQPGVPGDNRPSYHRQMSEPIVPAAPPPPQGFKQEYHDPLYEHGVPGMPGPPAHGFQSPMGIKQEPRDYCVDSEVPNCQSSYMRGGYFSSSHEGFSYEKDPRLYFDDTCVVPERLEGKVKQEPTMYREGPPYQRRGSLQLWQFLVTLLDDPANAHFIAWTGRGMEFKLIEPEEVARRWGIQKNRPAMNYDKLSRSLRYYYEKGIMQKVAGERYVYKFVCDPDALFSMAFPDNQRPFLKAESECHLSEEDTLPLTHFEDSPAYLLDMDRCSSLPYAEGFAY
Chain of ELF4 (Q99607 whole entry): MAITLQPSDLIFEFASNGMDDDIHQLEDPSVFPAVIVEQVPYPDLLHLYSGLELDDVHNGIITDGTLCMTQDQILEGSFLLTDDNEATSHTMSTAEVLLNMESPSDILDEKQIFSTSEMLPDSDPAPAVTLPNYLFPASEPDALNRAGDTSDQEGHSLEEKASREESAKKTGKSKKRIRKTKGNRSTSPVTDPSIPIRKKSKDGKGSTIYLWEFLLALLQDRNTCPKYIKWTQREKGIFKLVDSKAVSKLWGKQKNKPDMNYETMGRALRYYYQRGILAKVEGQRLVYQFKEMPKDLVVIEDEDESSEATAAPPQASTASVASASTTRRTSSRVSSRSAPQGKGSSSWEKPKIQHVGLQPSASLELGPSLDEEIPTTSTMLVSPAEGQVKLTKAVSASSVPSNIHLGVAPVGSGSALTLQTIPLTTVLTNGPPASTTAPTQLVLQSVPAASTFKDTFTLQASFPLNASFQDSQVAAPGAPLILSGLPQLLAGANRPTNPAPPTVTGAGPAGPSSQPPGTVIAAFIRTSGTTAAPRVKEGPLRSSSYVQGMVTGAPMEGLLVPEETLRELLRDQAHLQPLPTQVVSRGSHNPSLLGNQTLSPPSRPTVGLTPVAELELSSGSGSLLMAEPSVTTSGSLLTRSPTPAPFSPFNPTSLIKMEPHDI
Chain of ETV6 (P41212 whole entry): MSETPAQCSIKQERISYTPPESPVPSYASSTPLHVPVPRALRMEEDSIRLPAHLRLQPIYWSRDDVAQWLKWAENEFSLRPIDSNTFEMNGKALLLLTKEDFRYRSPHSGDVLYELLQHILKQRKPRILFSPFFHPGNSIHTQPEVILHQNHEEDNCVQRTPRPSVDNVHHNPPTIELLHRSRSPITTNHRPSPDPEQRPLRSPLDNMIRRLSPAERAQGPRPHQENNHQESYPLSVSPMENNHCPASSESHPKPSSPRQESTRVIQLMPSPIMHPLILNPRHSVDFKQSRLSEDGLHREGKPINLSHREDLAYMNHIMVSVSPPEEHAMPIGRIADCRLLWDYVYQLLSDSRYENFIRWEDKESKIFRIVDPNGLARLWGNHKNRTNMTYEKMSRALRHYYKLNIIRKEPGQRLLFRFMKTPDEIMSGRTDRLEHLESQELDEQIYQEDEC
Chain of ELF1 (P32519 whole entry): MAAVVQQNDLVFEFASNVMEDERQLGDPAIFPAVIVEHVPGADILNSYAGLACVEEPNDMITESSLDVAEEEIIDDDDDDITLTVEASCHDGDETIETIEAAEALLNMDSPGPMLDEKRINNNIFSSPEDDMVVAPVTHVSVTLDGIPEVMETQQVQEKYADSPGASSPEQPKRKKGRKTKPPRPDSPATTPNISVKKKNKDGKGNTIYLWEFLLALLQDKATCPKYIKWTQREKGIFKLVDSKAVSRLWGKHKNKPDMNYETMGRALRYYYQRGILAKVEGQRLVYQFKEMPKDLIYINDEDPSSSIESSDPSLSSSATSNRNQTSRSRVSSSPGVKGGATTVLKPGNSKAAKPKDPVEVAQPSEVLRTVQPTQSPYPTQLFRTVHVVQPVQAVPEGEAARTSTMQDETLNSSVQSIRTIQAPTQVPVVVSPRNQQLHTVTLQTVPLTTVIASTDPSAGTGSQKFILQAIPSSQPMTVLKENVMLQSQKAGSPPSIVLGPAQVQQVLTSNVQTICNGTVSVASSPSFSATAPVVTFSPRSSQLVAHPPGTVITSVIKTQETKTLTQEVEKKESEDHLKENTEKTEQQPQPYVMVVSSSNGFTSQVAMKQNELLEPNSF
Chain of SPIB (Q01892 whole entry): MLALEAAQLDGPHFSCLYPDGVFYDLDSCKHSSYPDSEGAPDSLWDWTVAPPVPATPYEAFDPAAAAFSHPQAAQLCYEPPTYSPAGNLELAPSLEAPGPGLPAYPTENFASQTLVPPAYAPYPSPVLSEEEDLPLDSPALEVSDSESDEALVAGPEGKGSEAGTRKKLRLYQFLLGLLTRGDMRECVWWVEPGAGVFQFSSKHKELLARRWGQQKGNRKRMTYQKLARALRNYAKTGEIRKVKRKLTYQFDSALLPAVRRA

In the case of GTTACC, the binding signal in assay [1] was 1.16 fold enrichment (6-mer frequency, TF over GST control); in assay [2], 1.05 fold enrichment (6-mer frequency, TF over GST control); in [3], 1.04 fold enrichment (6-mer frequency, TF over GST control); in assay [4], 1.04 fold enrichment (6-mer frequency, TF over GST control); in [5], 1.12 fold enrichment (6-mer frequency, TF over GST control); in assay [6] it was 1.14 fold enrichment (6-mer frequency, TF over GST control). The binding signal was 1.06 fold enrichment (6-mer frequency, TF over GST control) in assay [7]; 1.03 fold enrichment (6-mer frequency, TF over GST control) in assay [8]; 1.07 fold enrichment (6-mer frequency, TF over GST control) in [9]; 1.06 fold enrichment (6-mer frequency, TF over GST control) in assay [10]; 1.08 fold enrichment (6-mer frequency, TF over GST control) in [11]; 1.04 fold enrichment (6-mer frequency, TF over GST control) in [12]. The binding signal in assay [13] is 1.09 fold enrichment (6-mer frequency, TF over GST control); in assay [14], 1.03 fold enrichment (6-mer frequency, TF over GST control); in [15], 1.02 fold enrichment (6-mer frequency, TF over GST control); in assay [16] it was 1.03 fold enrichment (6-mer frequency, TF over GST control); in [17], 1.03 fold enrichment (6-mer frequency, TF over GST control).

The values are drawn from paper PMC7862700, “An all-to-all approach to the identification of sequence-specific readers for epigenetic DNA modifications on cytosine”.
